Where “and” joins values, the source holds several entries; their conditions need not be identical. Identical values can stand only once. The campaign covered roughly 5,500 compounds. About 2,000 (36%) were called active. Roughly 18% stayed inconclusive and do not appear here. Rule as the data show it: active = normalized growth mostly below about 0.91 (no sharp cut-off); inconclusive = no clear call, values can overlap the other calls; inactive = mostly above about 0.92. The list shows a part of the results.
Test: chemical genetic growth profiling, strain panel (AID 1159580);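 also: tested at 20 µM; growth read once vehicle control cultures reached saturation at 30 °C; 1 = growth at the plate median or of vehicle wells; lower values mean less growth of the strain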
Details: S. cerevisiae deletion strains, growth OD

Measured: normalized growth

CC(C)[C@@H]1CC[C@@H](C)C[C@H]1OC(=O)c1ccccc1
inactive: locus YAL013W, strain DEP1, stronger effect = lower value 1.01 | locus YAL021C, strain ccr4, stronger effect = lower value 1.01 | locus YAL026C, strain drs2, stronger effect = lower value 1.01 | locus YAL030W, strain snc1, stronger effect = lower value 1.01 | locus YBL061C, strain skt5, stronger effect = lower value 1.01 | locus YBR009C, strain hhf1, stronger effect = lower value 0.999 | locus YBR021W, strain FUR4, stronger effect = lower value 0.997 | locus YBR023C, strain chs3, stronger effect = lower value 1.01 | locus YBR171W, strain sec66, stronger effect = lower value 1 | locus YBR229C, strain ROT2, stronger effect = lower value 1.01 | locus YBR231C, strain swc5, stronger effect = lower value 1.02 | locus YBR279W, strain paf1, stronger effect = lower value 1.01 | locus YCL011C, strain gbp2, stronger effect = lower value 1 | locus YCL016C, strain dcc1, stronger effect = lower value 1.01 | locus YCL029C, strain bik1, stronger effect = lower value 0.99 | locus YCL061C, strain MRC1, stronger effect = lower value 1 | locus YCL069W, strain vba3, stronger effect = lower value 1 | locus YCR088W, strain abp1, stronger effect = lower value 1 | locus YDL005C, strain med2, stronger effect = lower value 0.991 | locus YDL035C, strain GPR1, stronger effect = lower value 0.988 | locus YDL040C, strain nat1, stronger effect = lower value 0.993 | locus YDL074C, strain BRE1, stronger effect = lower value 0.995 | locus YDL101C, strain DUN1, stronger effect = lower value 0.999 | locus YDL134C, strain PPH21, stronger effect = lower value 0.962 | locus YDL185W, strain tfp1, stronger effect = lower value 0.997 | locus YDL192W, strain arf1, stronger effect = lower value 0.929 | locus YDR001C, strain nth1, stronger effect = lower value 0.994 | locus YDR069C, strain doa4, stronger effect = lower value 0.999 | locus YDR101C, strain arx1, stronger effect = lower value 0.978 | locus YDR137W, strain rgp1, stronger effect = lower value 0.942 | locus YDR150W, strain NUM1, stronger effect = lower value 1.04 | locus YDR159W, strain sac3, stronger effect = lower value 1.02 | locus YDR162C, strain NBP2, stronger effect = lower value 0.91 | locus YDR195W, strain ref2 0.975 | locus YDR297W, strain sur2, stronger effect = lower value 1.01 | locus YDR318W, strain mcm21, stronger effect = lower value 0.992 | locus YDR334W, strain swr1, stronger effect = lower value 1 | locus YDR335W, strain msn5, stronger effect = lower value 1.01 | locus YDR388W, stronger effect = lower value 0.999 | locus YDR392W, strain spt3, stronger effect = lower value 0.997 | locus YDR502C, strain sam2, stronger effect = lower value 0.995 | locus YEL003W, strain gim4, stronger effect = lower value 1.02 | locus YEL037C, strain rad23, stronger effect = lower value 1.01 | locus YEL061C, strain CIN8 (second series), stronger effect = lower value 1.01 | locus YEL061C, strain CIN8, stronger effect = lower value 1.03 | locus YER015W, strain faa2, stronger effect = lower value 1.01 | locus YER016W, strain bim1, stronger effect = lower value 0.999 | locus YER110C, stronger effect = lower value 1 | locus YER111C, strain swi4, stronger effect = lower value 1.01 | locus YER155C, strain BEM2 (second series), stronger effect = lower value 1.02 | locus YER155C, strain BEM2, stronger effect = lower value 1.01 | locus YER167W, strain BCK2, stronger effect = lower value 1.01 | locus YFR010W, strain ubp6, stronger effect = lower value 1.01 | locus YGL078C, strain dbp3, stronger effect = lower value 0.971 | locus YGL086W, strain mad1, stronger effect = lower value 0.999 | locus YGL167C, strain pmr1, stronger effect = lower value 1 | locus YGL173C, strain kem1, stronger effect = lower value 1.02 | locus YGL227W, strain vid30, stronger effect = lower value 1 | locus YGL240W, strain doc1, stronger effect = lower value 1.03 | locus YGL248W, strain PDE1, stronger effect = lower value 0.94 | locus YGL253W, strain hxk2, stronger effect = lower value 1.01 | locus YGR135W, strain pre9, stronger effect = lower value 0.974 | locus YGR252W, strain gcn5, stronger effect = lower value 0.959 | locus YHR013C, strain ard1, stronger effect = lower value 1.06 | locus YHR027C, strain rpn1, stronger effect = lower value 1 | locus YHR030C, strain SLT2, stronger effect = lower value 1.02 and 1.01 | locus YHR079C, strain IRE1 (second series), stronger effect = lower value 0.997 | locus YHR079C, strain IRE1, stronger effect = lower value 1.01 | locus YHR094C, strain hxt1, stronger effect = lower value 1 | locus YHR129C, strain ARP1, stronger effect = lower value 1.01 | locus YHR142W, strain chs7, stronger effect = lower value 0.976 | locus YHR200W, strain rpn10, stronger effect = lower value 1.02 | locus YIL066C, strain RNR3, stronger effect = lower value 1.01 | locus YIL073C, strain SPO22, stronger effect = lower value 0.881 | locus YIL125W, strain kgd1, stronger effect = lower value 0.99 | locus YIR030C, strain dcg1, stronger effect = lower value 0.996 | locus YJL092W, strain hpr5, stronger effect = lower value 1 | locus YJL095W, strain BCK1 (second series), stronger effect = lower value 1.01 | locus YJL095W, strain BCK1, stronger effect = lower value 0.992 and 1.02 | locus YJL115W, strain asf1, stronger effect = lower value 1 | locus YJL129C, strain trk1, stronger effect = lower value 0.994 | locus YJL134W, strain LCB3, stronger effect = lower value 1.02 | locus YJL154C, strain vps35, stronger effect = lower value 0.993 | locus YJL164C, strain tpk1, stronger effect = lower value 0.997 | locus YJL166W, strain qcr8, stronger effect = lower value 0.984 | locus YJL168C, strain set2, stronger effect = lower value 0.986 | locus YJL187C, strain SWE1 (second series), stronger effect = lower value 1 | locus YJL187C, strain SWE1, stronger effect = lower value 1.01 | locus YJR043C, strain POL32, stronger effect = lower value 1.03 | locus YJR066W, strain TOR1, stronger effect = lower value 0.951 | locus YKL009W, strain mrt4, stronger effect = lower value 0.985 | locus YKL068W, stronger effect = lower value 1.01 | locus YKL085W, strain MDH1 (second series), stronger effect = lower value 1.01 | locus YKL085W, strain MDH1, stronger effect = lower value 1.01 | locus YKL160W, strain elf1, stronger effect = lower value 0.998 | locus YKR001C, strain vps1, stronger effect = lower value 0.91 | locus YKR026C, strain gcn3, stronger effect = lower value 0.977 | locus YKR091W, strain srl3, stronger effect = lower value 0.995 | locus YLL001W, strain dnm1, stronger effect = lower value 0.993 | locus YLL026W, stronger effect = lower value 1 | locus YLL041C, strain sdh2, stronger effect = lower value 0.996 | locus YLR027C, strain aat2, stronger effect = lower value 1 | locus YLR039C, strain RIC1, stronger effect = lower value 0.922 | locus YLR058C, strain SHM2, stronger effect = lower value 1.01 | locus YLR102C, strain apc9, stronger effect = lower value 1 | locus YLR113W, strain HOG1, stronger effect = lower value 1.02 | locus YLR221C, strain rsa3, stronger effect = lower value 0.997 | locus YLR258W, strain gsy2, stronger effect = lower value 1 | locus YLR262C, strain YPT6 (second series), stronger effect = lower value 0.973 | locus YLR262C, strain YPT6, stronger effect = lower value 0.981 | locus YLR268W, strain sec22, stronger effect = lower value 0.997 | locus YLR320W, strain mms22, stronger effect = lower value 1.01 | locus YLR330W, strain CHS5, stronger effect = lower value 1.02 | locus YLR342W, strain FKS1 (second series), stronger effect = lower value 1.06 | locus YLR342W, strain FKS1, stronger effect = lower value 1.01 | locus YLR357W, strain rsc2, stronger effect = lower value 1.01 | locus YLR370C, strain arc18, stronger effect = lower value 1.01 | locus YLR371W, strain rom2, stronger effect = lower value 1 | locus YLR384C, strain iki3, stronger effect = lower value 1.03 | locus YLR418C, strain cdc73, stronger effect = lower value 1 | locus YML016C, strain PPZ1, stronger effect = lower value 1.01 | locus YML032C, strain rad52, stronger effect = lower value 1.01 | locus YML120C, strain ndi1, stronger effect = lower value 1.02 | locus YML124C, strain tub3, stronger effect = lower value 0.999 | locus YMR058W, strain fet3, stronger effect = lower value 1.02 | locus YMR078C, strain ctf18, stronger effect = lower value 1 | locus YMR125W, strain sto1, stronger effect = lower value 0.992 | locus YMR129W, stronger effect = lower value 0.999 | locus YMR205C, strain PFK2, stronger effect = lower value 1.04 | locus YMR223W, strain ubp8, stronger effect = lower value 0.995 | locus YMR231W, strain pep5, stronger effect = lower value 1 | locus YMR307W, strain GAS1, stronger effect = lower value 0.948 | locus YNL067W, strain RPL9B, stronger effect = lower value 1 | locus YNL071W, strain lat1, stronger effect = lower value 1 | locus YNL153C, strain GIM3, stronger effect = lower value 1.02 | locus YNL183C, strain NPR1, stronger effect = lower value 0.946 | locus YNL209W, strain ssb2, stronger effect = lower value 1 | locus YNL233W, strain BNI4, stronger effect = lower value 1 | locus YNL248C, strain rpa49, stronger effect = lower value 0.986 | locus YNL250W, strain rad50, stronger effect = lower value 1.02 | locus YNL271C, strain bni1, stronger effect = lower value 0.993 | locus YNL298W, strain CLA4, stronger effect = lower value 0.992 | locus YNL307C, strain MCK1, stronger effect = lower value 1.01 | locus YNL322C, strain KRE1 (second series), stronger effect = lower value 1.01 | locus YNL322C, strain KRE1, stronger effect = lower value 1.01 | locus YNR049C, strain mso1, stronger effect = lower value 1 | locus YNR052C, strain pop2, stronger effect = lower value 0.989 | locus YOL012C, strain htz1 1.15 | locus YOL147C, strain pex11, stronger effect = lower value 1 | locus YOR001W, strain rrp6, stronger effect = lower value 0.999 | locus YOR061W, strain CKA2, stronger effect = lower value 1.01 | locus YOR069W, strain VPS5, stronger effect = lower value 1.01 | locus YOR070C, strain gyp1, stronger effect = lower value 1.01 | locus YOR080W, strain dia2, stronger effect = lower value 1.01 | locus YOR083W, strain WHI5, stronger effect = lower value 1 | locus YOR106W, strain vam3, stronger effect = lower value 0.949 | locus YOR136W, strain idh2, stronger effect = lower value 0.996 | locus YOR144C, strain elg1, stronger effect = lower value 1 | locus YOR184W, strain ser1, stronger effect = lower value 0.921 | locus YOR231W, strain MKK1, stronger effect = lower value 1.02 | locus YOR265W, strain rbl2, stronger effect = lower value 0.997 | locus YOR270C, strain vph1, stronger effect = lower value 1.01 | locus YOR290C, strain snf2, stronger effect = lower value 0.979 | locus YOR316C, strain cot1, stronger effect = lower value 1 | locus YPL051W, strain arl3, stronger effect = lower value 1 | locus YPL078C, strain atp4, stronger effect = lower value 0.999 | locus YPL106C, strain sse1, stronger effect = lower value 1.02 | locus YPL240C, strain hsp82, stronger effect = lower value 1 | locus YPL241C, strain CIN2, stronger effect = lower value 1.02 | locus YPL256C, strain CLN2, stronger effect = lower value 1.02 | locus YPR119W, strain clb2, stronger effect = lower value 0.993 | locus YPR141C, strain kar3, stronger effect = lower value 1.01 | locus YPR163C, strain tif3, stronger effect = lower value 1 | locus YPR167C, strain met16, stronger effect = lower value 0.993 | strain wtn01, stronger effect = lower value 1

Reference: PubChem BioAssay AID1159580 (chemical genetic matrix, 2015)
